{
  "source": "the supplement of paper PMC10933113",
  "note": "Counter-ions that a name gives are not always drawn. ± gives the uncertainty stated by the source.",
  "data": [
    {"test_system": "THP-1", "test": "CD54 surface expression induction over DMSO control (% over DMSO); higher = stronger dendritic cell activation", "details": "exposure time: 24 h", "method": "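hCLAT-like CD54 and CD86 surface expression on THP1 cells after 24 h exposure at a single concentration (highest non-cytotoxic concentration, or 100-200 µM if not cytotoxic). Flow cytometry (iQue) was run on 5,000 live cells.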", "values": [
      {"smiles": "CC(C)=CCC1C(=O)N(c2ccccc2)N(c2ccccc2)C1=O", "note": "[Feprazone] (200 µM)", "CD54 surface expression induction": "62.3 ± 3"},
      {"smiles": "CC(=O)C1(C)CC2=C(CCCC2(C)C)CC1C", "note": "(stereo not given) (100 µM)", "CD54 surface expression induction": "4.57 ± 4.8"},
      {"smiles": "CCCCCCCCCCCCCC[N+](C)(C)C", "note": "[Tetradonium bromide] (10 µM)", "CD54 surface expression induction": "17.7 ± 3.4"},
      {"smiles": "O=C(Oc1ccccc1)c1cccc(C(=O)Oc2ccccc2)c1", "note": "[Diphenyl isophthalate] (200 µM)", "CD54 surface expression induction": "-2.76 ± 5"},
      {"smiles": "CCCCC1C(=O)N(c2ccccc2)N(c2ccc(O)cc2)C1=O", "note": "(stereo not given) [Oxyphenbutazone] (10 µM)", "CD54 surface expression induction": "2.37 ± 6.7"},
      {"smiles": "CC(C)c1ccc2oc3nc(N)c(C(=O)O)cc3c(=O)c2c1", "note": "[Amlexanox] (100 µM)", "CD54 surface expression induction": "-5.95 ± 2.7"},
      {"smiles": "c1ccc(SCCSc2ccccc2)cc1", "note": "[1,2-Bis(phenylthio)ethane] (100 µM)", "CD54 surface expression induction": "-6.44 ± 3"},
      {"smiles": "O=C(/C=C/C=C/c1ccc2c(c1)OCO2)N1CCCCC1", "note": "[Piperine] (100 µM)", "CD54 surface expression induction": "0.08 ± 0.77"},
      {"smiles": "CCCCNC(=S)NCCCC", "note": "[N,N'-Dibutylthiourea] (10 µM)", "CD54 surface expression induction": "-6.77 ± 3.8"},
      {"smiles": "N=C1C=CC(=C(c2ccc(N)cc2)c2ccc(N)cc2)C=C1", "note": "[C.I. Basic Red 9 monohydrochloride] (10 µM)", "CD54 surface expression induction": "10.7 ± 6.1"},
      {"smiles": "CCc1oc2ccccc2c1C(=O)c1cc(I)c(O)c(I)c1", "note": "[Benziodarone] (100 µM)", "CD54 surface expression induction": "-0.07 ± 0.74"},
      {"smiles": "C/C=C/C=C/C=O", "note": "[2,4-Hexadienal] (200 µM)", "CD54 surface expression induction": "9.31 ± 6.7"},
      {"smiles": "C/C=C/C=C/CCCCCCCO", "note": "[Codlelure] (200 µM)", "CD54 surface expression induction": "-18.9 ± 4"},
      {"smiles": "COc1cc(Nc2c(C#N)cnc3cc(OCCCN4CCN(C)CC4)c(OC)cc23)c(Cl)cc1Cl", "note": "[Bosutinib] (100 µM)", "CD54 surface expression induction": "-7.93 ± 2.6"},
      {"smiles": "C=CCOC(Cn1ccnc1)c1ccc(Cl)cc1Cl", "note": "(stereo not given) [Imazalil sulfate] (100 µM)", "CD54 surface expression induction": "11.6 ± 11"},
      {"smiles": "Cc1occc1S", "note": "[2-Methyl-3-furanthiol] (200 µM)", "CD54 surface expression induction": "36.6 ± 1.1"},
      {"smiles": "Oc1c(I)cc(Cl)c2cccnc12", "note": "[Clioquinol] (100 µM)", "CD54 surface expression induction": "141 ± 67"},
      {"smiles": "Nc1ccc(Nc2ccccc2)cc1", "note": "[N-Phenyl-1,4-benzenediamine] (200 µM)", "CD54 surface expression induction": "46.9 ± 11"},
      {"smiles": "O=C1c2cccc(O)c2C(=O)c2c(O)cc(CO)cc21", "note": "[Aloe-emodin] (100 µM)", "CD54 surface expression induction": "24.6 ± 18"},
      {"smiles": "CCCCCCCC(=O)Oc1c(Br)cc(C#N)cc1Br", "note": "[Bromoxynil octanoate] (100 µM)", "CD54 surface expression induction": "-3.81 ± 2.4"},
      {"smiles": "Cc1c2ccccc2c(C)c2c1ccc1ccccc12", "note": "[7,12-Dimethylbenzanthracene] (10 µM)", "CD54 surface expression induction": "-22 ± 12"},
      {"smiles": "O=c1cc(-c2ccccc2)oc2ccccc12", "note": "[Flavone] (200 µM)", "CD54 surface expression induction": "62.9 ± 14"},
      {"smiles": "CC(C)(C)c1cc(O)ccc1O", "note": "[tert-Butylhydroquinone] (100 µM)", "CD54 surface expression induction": "48.9 ± 12"},
      {"smiles": "CC(C)=CCC/C(C)=C\\CO", "note": "[(2Z)-3,7-Dimethylocta-2,6-dien-1-ol] (200 µM)", "CD54 surface expression induction": "-9.15 ± 2.5"},
      {"smiles": "CC1=C(/C=C/C(C)=C/C=C/C(C)=C/C=O)C(C)(C)CCC1", "note": "[13-cis-Retinal (Vitamin A aldehyde)] (100 µM)", "CD54 surface expression induction": "188 ± 9.3"},
      {"smiles": "CC(C(=O)O)c1ccc(/C=C2\\CCCCC2=O)cc1", "note": "(stereo not given) [Pelubiprofen] (100 µM)", "CD54 surface expression induction": "-1.67 ± 0.26"},
      {"smiles": "O=C(O)Cn1c(C(=O)Nc2nc(-c3ccccc3Cl)cs2)cc2ccccc21", "note": "[Lintitript] (100 µM)", "CD54 surface expression induction": "1.24 ± 1.1"},
      {"smiles": "O=C(O)c1cn(C2CC2)c2cc(N3CCNCC3)c(F)cc2c1=O", "note": "[Ciprofloxacin] (100 µM)", "CD54 surface expression induction": "-14.9 ± 5.8"},
      {"smiles": "CC(O)C#CC(C)O", "note": "(stereo not given) [Hex-3-yne-2,5-diol] (10 µM)", "CD54 surface expression induction": "6.05 ± 3.8"},
      {"smiles": "COC(=O)Nc1nc2cc([S+]([O-])c3ccccc3)ccc2[nH]1", "note": "(stereo not given) [Oxfendazole] (100 µM)", "CD54 surface expression induction": "17.4 ± 3.6"},
      {"smiles": "CCCCCCCC/C=C\\CCCCCCCC(=O)N(C)CC(=O)O", "note": "[Oleyl sarcosine] (100 µM)", "CD54 surface expression induction": "6.04 ± 0.79"},
      {"smiles": "CCN(CC)CCSC(=O)C(c1ccccc1)c1ccccc1", "note": "[Thiphenamil] (200 µM)", "CD54 surface expression induction": "99.2 ± 12"},
      {"smiles": "COc1cc(/C=C2\\CCC/C(=C\\c3ccc(O)c(OC)c3)C2=O)ccc1O", "note": "[Cyclovalone] (10 µM)", "CD54 surface expression induction": "-1.01 ± 3"},
      {"smiles": "CCCCCCCCCCCCOCCO", "note": "[2-(Dodecyloxy)ethanol] (200 µM)", "CD54 surface expression induction": "34.2 ± 20"},
      {"smiles": "O=[N+]([O-])c1cc(Cl)c(Cl)c(Cl)c1Cl", "note": "[2,3,4,5-Tetrachloronitrobenzene] (10 µM)", "CD54 surface expression induction": "-4.73 ± 2.7"},
      {"smiles": "CC(C)(C)OC(=O)c1ccc(O)cc1", "note": "[tert-Butyl 4-hydroxybenzoate] (100 µM)", "CD54 surface expression induction": "1.75 ± 0.96"},
      {"smiles": "O=C(N/N=C/c1ccccc1O)c1ccncc1", "note": "[Salinazid] (10 µM)", "CD54 surface expression induction": "17.1 ± 8.6"},
      {"smiles": "Cc1ccc(O)c2ncccc12", "note": "[Tiliquinol] (10 µM)", "CD54 surface expression induction": "26.6 ± 6.2"},
      {"smiles": "Oc1ccc(/C=C/c2cc(O)cc(O)c2)cc1", "note": "[Resveratrol] (100 µM)", "CD54 surface expression induction": "1.74 ± 6.8"},
      {"smiles": "O=C(NS(=O)(=O)/C=C/c1ccccc1)c1ccc(F)cc1Cl", "note": "(200 µM)", "CD54 surface expression induction": "1.54 ± 2.2"}
    ]}
  ]
}
